# From PubChem BioAssay (Tox21)
# Several values for one entry are separate records, joined by “and”; a condition that tells them apart may be missing. Equal entries are not always repeated. Results filed as inconclusive are left out. A call without a number means that no potency is given here. Activity calls are given as the source filed them. The call rests on the fitted dose curve; in most records, active means well fitted cell-killing curve with a large enough effect in the repeat runs; inconclusive means weak or mixed curves, or effect the other way; inactive means flat fitted curve, though single readings scatter.
# Assay: qHTS assay to identify small molecule agonists of the androgen receptor (AR) signaling pathway in the presence of an antagonist - cell viability counter screen (AID 1259379);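 further: MDA-kb2 human breast cancer cells carrying an MMTV luciferase reporter; nearly all actives have a fitted effect of over 25% in size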
# Settings: MDA-kb2 viability, CellTiter-Fluor, 16 h; series mostly up to 92.4 µM
# Procedure, shortened: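 Fluorescence from CellTiter-Fluor, added after 15 hr and read 1 hr later, gave cell viability. Cells were MDA-kb2 exposed to compounds (15 concentrations) in the presence of 3.0uM nilutamide at 37C, 0% CO2.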
row,SMILES,Potency
1,O=Cc1ccccc1O,inactive
2,O=[N+]([O-])c1ccc2c(c1)Cc1ccccc1-2,inactive
3,S=C(NC1CCCCC1)NC1CCCCC1,inactive
4,c1ccc2sc(SSN3CCOCC3)nc2c1,inactive
5,COC(=O)CCC(=O)OC,inactive
6,CCCCC(CC)COCC1CO1 (stereo not given),inactive
7,CCC(C)CO (stereo not given),inactive
8,Nc1ccc(Nc2ccccc2)cc1,inactive
9,O=C(/C=C/C=C/c1ccc2c(c1)OCO2)N1CCCCC1,inactive
10,CCCCOCCOCCO,inactive
11,c1ccncc1,inactive
12,CCCCCCCCCCCO,inactive
13,CCOC(=O)C(C#N)=C(c1ccccc1)c1ccccc1,inactive
14,CCC(C)(O)CCCC(C)C (stereo not given),inactive
15,CC(=O)CC/C=C(\C)CCC=C(C)C,inactive
16,CC1=CC2C3CC(C=C3C)C2C1 (stereo not given),inactive
17,CCCCNS(=O)(=O)c1ccccc1,inactive
18,c1cc(-c2ccncc2)ccn1,inactive
19,CC(CCC(=O)O)(c1ccc(O)cc1)c1ccc(O)cc1,inactive
20,CC(C)OC=O,inactive
21,CC(C)=CCCC(C)CCO (stereo not given),inactive
22,O=C(c1ccccc1)c1ccc(O)cc1O,inactive

# Assay: qHTS assay to identify small molecule agonists of the estrogen receptor beta (ER-beta) signaling pathway - cell viability counter screen (AID 1259380); further: nearly all actives have a fitted effect of over 30% in size; further: potency means the concentration at half of the fitted maximal effect
# Settings: ER-beta-bla HEK293T viability, CellTiter-Glo luminescence, 16 h; series mostly up to 92.4 µM
# Procedure, shortened: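 Same-well viability counter screen. Cells: ER-beta-UAS-bla HEK293T, plated 6 hr before compound, in 2% charcoal-stripped FBS. Compound exposure 16 hr, 37C; viability by CellTiter-Glo luminescence after 30 min at room temperature.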
row,SMILES,Potency
1,O=Cc1ccccc1O,inactive
2,C[C@]12CCC(=O)C=C1CC[C@@H]1[C@@H]2C(=O)C[C@@]2(C)[C@H]1CC[C@]2(O)C(=O)CO,inactive
3,O=[N+]([O-])c1ccc2c(c1)Cc1ccccc1-2,inactive
4,S=C(NC1CCCCC1)NC1CCCCC1,inactive
5,c1ccc2sc(SSN3CCOCC3)nc2c1,30.6 µM (active)
6,COC(=O)CCC(=O)OC,inactive
7,CCC(C)CO (stereo not given),inactive
8,Nc1ncnc2nc[nH]c12,inactive
9,c1cc(N(CC2CO2)CC2CO2)ccc1OCC1CO1 (stereo not given),inactive
10,c1ccc2c(c1)Oc1ccccc1S2,inactive
11,c1ccncc1,inactive
12,CCCCOCCOCCOCCO,inactive
13,CCC(C)OC(=O)c1ccc(O)cc1 (stereo not given),inactive
14,CCC(C)(O)CCCC(C)C (stereo not given),inactive
15,Cn1cnc([N+](=O)[O-])c1Sc1ncnc2nc[nH]c12,4.83 µM (active) and 8.41 µM (active)
16,C=CC(C)(CCC=C(C)C)OC(C)=O (stereo not given),inactive
17,CCCCNS(=O)(=O)c1ccccc1,inactive
18,OC(CCl)CCl,inactive
19,COc1ccccc1/C=C/C=O,55.9 µM (active)
20,CC(C)OB(OC(C)C)OC(C)C,inactive
21,CC(CCC(=O)O)(c1ccc(O)cc1)c1ccc(O)cc1,inactive
22,CC(C)OC=O,inactive
23,CC(C)=CCCC(C)CCO (stereo not given),inactive
